In the library only some 2.9% were active in any assay of this set; here they are far more common.
pPAFAH inh = inhibitors of human plasma PAF acetylhydrolase (pPAFAH). Q13093. recombinant pPAFAH, FP-rhodamine probe fluorescence polarization. inhibition, % at 3.39 µM. actives 1.5% (n = 330,000);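 active = inhibition above the mean inhibition across the screen plus 3 SD, cut at about 25% in these data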;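 note: inhibitors block binding of the rhodamine activity-based probe so polarization drops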
PME-1 inh = PME-1 (human) inhibition; recombinant PME-1, FP-Rh probe fluorescence polarization; AID 2130; actives 0.53% (n = 320,000); inhibition, % at 5.9 µM; Q9Y570;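 active = inhibition above the campaign mean of all compounds plus 3 SD, cut at about 26% in these data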;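 note: competitive labeling of PME-1 active site by serine hydrolase directed probe; inhibitors block probe labeling so polarization falls and inhibition rises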
PAFAH1B3 inh = inhibitors of human PAFAH1B3. actives 0.28% (n = 340,000). recombinant PAFAH1B3, FP-rhodamine probe, fluorescence polarization. inhibition, % at 3.39 µM. Q15102;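 active = inhibition above the screen-wide average of all tested compounds plus 3 SD, cut at about 25% in these data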
Target sequence (Q15102 whole entry, looked up): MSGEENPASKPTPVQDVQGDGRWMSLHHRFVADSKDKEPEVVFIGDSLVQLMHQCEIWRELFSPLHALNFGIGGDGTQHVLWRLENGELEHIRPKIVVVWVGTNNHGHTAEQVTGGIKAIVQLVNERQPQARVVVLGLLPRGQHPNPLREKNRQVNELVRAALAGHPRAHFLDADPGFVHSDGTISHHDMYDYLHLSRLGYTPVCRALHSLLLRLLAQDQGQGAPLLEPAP
PAFAH2 FP inh = PAFAH2 (human) inhibition. Q99487. recombinant PAFAH2, FP-rhodamine activity probe, fluorescence polarization. inhibition, % at 3.39 µM. actives 0.99% (n = 340,000);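 active = inhibition above the mean over all tested compounds plus 3 SD, cut at about 30% in these data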;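 note: inhibitors block probe labeling of enzyme so polarization drops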
Fam108B counter = Fam108B inhibition, counter-screen for RBBP9 inhibitors; inhibition, % at 9.51 µM; recombinant Fam108B, FP-Rh probe fluorescence polarization; actives 0.33% (n = 300,000); AID 1947;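 active = inhibition above the screen mean inhibition plus 3 SD, computed separately per campaign, cut at about 18% in these data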;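 note: inhibitors lower polarization as less probe binds the enzyme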
PAFAH1B2 inh = PAFAH1B2 (human) inhibition; actives 1.2% (n = 340,000); recombinant PAFAH1B2, FP-rhodamine activity probe, fluorescence polarization; P68402; inhibition, % at 3.39 µM;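 active = inhibition above the mean of all tested compounds plus 3 SD, cut at about 24% in these data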
Target sequence (P68402 whole entry, looked up): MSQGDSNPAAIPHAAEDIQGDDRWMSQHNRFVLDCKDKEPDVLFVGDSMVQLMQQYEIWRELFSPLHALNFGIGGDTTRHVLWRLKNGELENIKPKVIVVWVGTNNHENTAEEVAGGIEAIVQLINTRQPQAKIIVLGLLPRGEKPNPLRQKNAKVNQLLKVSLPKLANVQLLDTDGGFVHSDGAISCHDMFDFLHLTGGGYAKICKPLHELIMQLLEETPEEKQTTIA
PAFAH2 FP conf = PAFAH2 (human) inhibition, confirmed | shares compounds with PAFAH2 FP inh | recombinant PAFAH2, FP-rhodamine activity probe, fluorescence polarization | inhibition, % at 3.39 µM | actives 65% (n = 2,300);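 active = mean inhibition over three repeats above a set limit taken from the earlier primary screen, cut at about 30% in these data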;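 note: inhibitor blocks binding of rhodamine activity probe so polarization falls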
Large screens that a line does not name were inactive (follow-up assays come after a bar, where shown).

CCCCOC(=O)c1ccc(NC(=O)COC(=O)c2ccc3ncsc3c2)cc1	PAFAH2 FP inh 61.1 (no result: Fam108B counter) | PAFAH2 FP conf 63.4
O=C(O)c1cccc(-c2nnn(Cc3ccccc3Cl)n2)c1	PAFAH2 FP inh 84.0 | PAFAH2 FP conf inactive
C=CCOc1ccc(/C=C/C(=O)OCC(=O)NCc2cccs2)cc1	PAFAH2 FP inh 38 | PAFAH2 FP conf 41
O=C(c1ccccc1)c1ccc(O)c(O)c1O	PAFAH2 FP inh 38 (no result: pPAFAH inh, PME-1 inh, Fam108B counter) | PAFAH2 FP conf 42
COc1cccc(CC(=O)OCC(=O)NC2(C#N)CCCCC2)c1	PAFAH2 FP inh 32.1 | PAFAH2 FP conf inactive
CCCCCCC(=O)Nc1c(O)c2ccccc2[nH]c1=O	PAFAH2 FP inh 42 | PAFAH2 FP conf inactive
CCOC(=O)Cc1c(C)nc2c(-c3cccc(Br)c3)c[nH]n2c1=O	PAFAH2 FP inh 32.6 | PAFAH2 FP conf inactive
Cc1ccc2sc(N(CCCN(C)C)C(=O)c3ccc(S(=O)(=O)N(C)Cc4ccccc4)cc3)nc2c1C	none
O=C(COC(=O)/C=C/c1cccc(F)c1)NC1CCCC1	PAFAH2 FP inh 73 (no result: Fam108B counter) | PAFAH2 FP conf 67
COc1ccc(C(=O)OCC(=O)NC(=O)NC2CCCC2)cc1OC	PAFAH2 FP inh 30.0 (no result: Fam108B counter) | PAFAH2 FP conf inactive
COc1ccccc1NS(=O)(=O)c1ccc(NN=C2CCCCC2)c([N+](=O)[O-])c1	none
CSc1ncccc1C(=O)OCC(=O)NC1CC1	none (no result: pPAFAH inh, PME-1 inh, Fam108B counter)
O=C1C(Cl)=C(N2CCCCC2)C(=O)C(Cl)=C1c1cnc(N2CCCCC2)s1	PAFAH2 FP inh 30.9 (no result: pPAFAH inh, PME-1 inh, Fam108B counter) | PAFAH2 FP conf inactive
C/C=C/C(=O)OCC(=O)Nc1cc(OC)c([N+](=O)[O-])cc1C	none
Nc1cc(C(=O)OCC(=O)NCC2CCCO2)ccc1Cl (stereo not given)	none
Cc1cc(=O)[nH]c(SCC(=O)NC(C)C2CC3CCC2C3)c1C#N (stereo not given)	none
COCCCN1C(=O)c2ccc(C(=O)NCc3ccco3)cc2C1=O	none
O=C1CCCC2=C1C(c1ccncc1)c1c(nc(SCc3ccccc3Cl)[nH]c1=O)N2 (stereo not given)	none
CCCCNC(=O)COC(=O)c1ccc(C)c(NC(=O)c2ccco2)c1	PAFAH2 FP inh 50 | PAFAH2 FP conf 45
COc1cc(C(c2c(C)n(C)n(-c3ccccc3)c2=O)c2c(C)n(C)n(-c3ccccc3)c2=O)cc(Br)c1O	none
COc1cccc(/C=C/C(=O)OCC(=O)NCc2ccco2)c1OC	PAFAH2 FP inh 66 | PAFAH2 FP conf 53
COC(=O)CSC1=C(C#N)C(c2ccsc2)CC(=O)N1 (stereo not given)	none
COc1cc(/C=C/C(=O)OCC(=O)NCc2cccs2)ccc1OCC#N	PAFAH2 FP inh 53 | PAFAH2 FP conf 52
COc1cc(/C=C/C(=O)OCC(=O)Nc2ccc3c(c2)OCO3)ccc1O	PAFAH2 FP inh 82 (no result: PME-1 inh, Fam108B counter) | PAFAH2 FP conf 74
COC(=O)C1(Cc2ccccc2)NC(c2ccccc2C)C2C(=O)N(c3ccc4c(c3)OCO4)C(=O)C21 (stereo not given)	none
COc1ccc(/C=C/C(=O)OCC(=O)Nc2ccc3c(c2)OCO3)cc1	PAFAH2 FP inh 70 (no result: Fam108B counter) | PAFAH2 FP conf 69
CC1CCc2sc(C(=O)OCC(=O)NC(C)C)cc2C1 (stereo not given)	PAFAH2 FP inh 31 | PAFAH2 FP conf inactive
O=C(COC(=O)/C=C/c1cccc(F)c1)NC1CCCCCC1	PAFAH2 FP inh 82 (no result: PME-1 inh, Fam108B counter) | PAFAH2 FP conf 80
Cc1nn(C2CCS(=O)(=O)C2)c(Cl)c1/C=C/C(=O)OCC(=O)Nc1ccc2c(c1)OCO2 (stereo not given)	PAFAH2 FP inh 83 | PAFAH2 FP conf 80
COCCNC(=S)N/N=C/c1ccc(-c2ccc([N+](=O)[O-])cc2)o1	none
COc1ccc(NC(=S)Nc2ccc3nc(C)c(C)nc3c2)cc1	none
O=C(COC(=O)c1cccnc1Cl)Nc1cccc(S(=O)(=O)N2CCCCC2)c1	none
O=C(COC(=O)C1CCN(c2ccc(C(F)(F)F)cn2)CC1)NCc1ccc(Cl)cc1Cl	none
N#Cc1c(Cl)nc(SCc2ccccc2)nc1-c1ccccc1	none (no result: PAFAH1B3 inh, PAFAH2 FP inh, PAFAH1B2 inh)
COc1ccc([N+](=O)[O-])cc1NC(=O)Cc1c(Cl)cccc1Cl	none
Cc1c(C(=O)NCc2ccccc2F)oc2ccccc12	none
Cc1ccccc1/C=N/Nc1ccnc2cc(Cl)ccc12	none
O=C(COc1ccc(Cl)cc1Cl)NN=C1CCCCC1	none
CCc1ccc(OCC(=O)NC(=S)Nc2ccc(C)cc2C)c(Br)c1	PAFAH2 FP inh 30 | PAFAH2 FP conf inactive
N#Cc1cccc(NC(=O)CSc2sc3c(O)cc(=O)[nH]c3c2C#N)c1	PAFAH2 FP inh 40.3 | PAFAH2 FP conf inactive
